According to PubChem BioAssay (NCATS):
Results filed as inconclusive are left out. Calls of active or inactive are those of the source. Calls come from the whole dose curve; as a rule, active = well fitted cell-killing curve with a large enough effect; inconclusive = small, poorly fitted or top-dose-only effect, or effect the other way; inactive = flat fitted curve, though single readings scatter.

Key:
Assay in all cases: Primary qHTS to identify gynecologic anti-cancer compounds using libraries of approved drugs and bioactive compounds (AID 1345084); note: nearly all actives have a fitted effect of over 55% in size
C33A = settings: Gynecologic cancer cell panel viability, ATPlite luminescence, 48 h; series mostly up to 57.5 µM
Outline: (§1)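 Cell viability after 48 h drug treatment, ATPlite luminescence readout; five doses.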

CAOV3 = settings: Gynecologic cancer cell panel viability, ATPlite luminescence, 48 h; series mostly up to 57.5 µM
Outline: as §1

CASKI = settings: Gynecologic cancer cell panel viability, ATPlite luminescence, 48 h; series mostly up to 57.5 µM
Outline: as §1

Es-2 = settings: Gynecologic cancer cell panel viability, ATPlite luminescence, 48 h; series mostly up to 57.5 µM
Outline: as §1

HeLa = settings: Gynecologic cancer cell panel viability, ATPlite luminescence, 48 h; series mostly up to 57.5 µM
Outline: as §1

Hek293T = settings: Gynecologic cancer cell panel viability, ATPlite luminescence, 48 h, control line for the selectivity index; series mostly up to 57.5 µM
Outline: as §1

JEG-3 = settings: Gynecologic cancer cell panel viability, ATPlite luminescence, 48 h; series mostly up to 57.5 µM
Outline: as §1

OV90 = settings: Gynecologic cancer cell panel viability, ATPlite luminescence, 48 h; series mostly up to 57.5 µM
Outline: as §1

PA-1 = settings: Gynecologic cancer cell panel viability, ATPlite luminescence, 48 h; series mostly up to 57.5 µM
Outline: as §1

Tov-21-G = settings: Gynecologic cancer cell panel viability, ATPlite luminescence, 48 h; series mostly up to 57.5 µM
Outline: as §1

Tov112D = settings: Gynecologic cancer cell panel viability, ATPlite luminescence, 48 h; series mostly up to 57.5 µM
Outline: as §1

SKOV3 = settings: Gynecologic cancer cell panel viability, ATPlite luminescence, 48 h; series mostly up to 57.5 µM
Outline: as §1
% is set by controls: 0 for no effect and ±100 for the full control effect.

Cc1ccccc1NC(=O)Nc1ccc(CN2C(=O)N([C@@H](CC(C)C)C(=O)N[C@@H](CC(=O)O)c3ccccc3)C(=O)C2(C)C)cc1
inactive: Potency (C33A) | Potency (CAOV3) | outcome (CASKI) | Potency (Es-2) | Potency (HeLa) | Potency (Hek293T) | Potency (JEG-3) | Potency (OV90) | Potency (PA-1) | Potency (Tov-21-G) | Potency (Tov112D)

COc1cc(/C=C/C(=O)OCC2OC(OC3(CO)OC(CO)C(O)C3O)C(O)C(O)C2O)ccc1O (stereo not given)
inactive: Potency (C33A) | Potency (CAOV3) | outcome (CASKI) | Potency (Es-2) | Potency (HeLa) | Potency (Hek293T) | Potency (JEG-3) | Potency (OV90) | Potency (PA-1) | Potency (Tov-21-G) | Potency (Tov112D)

CC1=C2CC(C)(C)CC2C(O)C2=C(C1)C(=O)OC2O (stereo not given)
inactive: Potency (C33A) | Potency (CAOV3) | outcome (CASKI) | Potency (Es-2) | Potency (HeLa) | Potency (Hek293T) | Potency (JEG-3) | Potency (OV90) | Potency (SKOV3) | Potency (Tov-21-G) | Potency (Tov112D)

C/C=C(/C)C(=O)OC1C(OC(C)=O)C23C(O)OC4(CCC5C6(C)CCC(OC7OC(C(=O)O)C(O)C(OC8OC(CO)C(O)C(O)C8OC8OC(C)C(O)C(O)C8OC8OCC(O)C(O)C8O)C7OC7OC(CO)C(O)C(O)C7O)C(C)(C)C6CCC5(C)C4(C)CC2OC(C)=O)C3CC1(C)C (stereo not given)
inactive: activity change, negative = cytotoxicity (C33A) 8.72% [at 6.55 µM] | activity change, negative = cytotoxicity (CAOV3) 8.69% [at 6.55 µM] | activity change, negative = cytotoxicity (CASKI) 1.53% [at 6.55 µM] | activity change, negative = cytotoxicity (Es-2) 1.17% [at 6.55 µM] | activity change, negative = cytotoxicity (HeLa) -3.79% [at 6.55 µM] | activity change, negative = cytotoxicity (Hek293T) -2.54% [at 6.55 µM] | activity change, negative = cytotoxicity (JEG-3) 2.12% [at 6.55 µM] | activity change, negative = cytotoxicity (OV90) 3.74% [at 6.55 µM] | activity change, negative = cytotoxicity (PA-1) -0.0173% [at 6.55 µM] | activity change, negative = cytotoxicity (Tov-21-G) -4.78% [at 6.55 µM] | activity change, negative = cytotoxicity (Tov112D) 1.18% [at 6.55 µM]

Cc1c(C)c(NCC(=O)N(C)C2CCN(Cc3ccc(C(N)=O)cc3)CC2)c(C)c(C)c1N
inactive: Potency (C33A) | Potency (CAOV3) | outcome (CASKI) | Potency (Es-2) | Potency (HeLa) | Potency (Hek293T) | Potency (JEG-3) | Potency (OV90) | Potency (PA-1) | Potency (Tov-21-G) | Potency (Tov112D)

CCOC(=O)COc1ccc2c(c1)C[C@@H](NC[C@H](O)c1cccc(Cl)c1)CC2
inactive: Potency (C33A) | Potency (CAOV3) | outcome (CASKI) | Potency (Es-2) | Potency (HeLa) | Potency (Hek293T) | Potency (JEG-3) | Potency (OV90) | Potency (PA-1) | Potency (Tov-21-G) | Potency (Tov112D)

CC1(C)C=Cc2c(ccc3c2N=C2C(C)(C)[C@@H]4C[C@]56CCCN5C(=O)[C@@]4(C[C@]23O)NC6=O)O1
inactive: Potency (C33A) | Potency (CAOV3) | outcome (CASKI) | Potency (Es-2) | Potency (HeLa) | Potency (Hek293T) | Potency (JEG-3) | Potency (OV90) | Potency (PA-1) | Potency (Tov-21-G) | Potency (Tov112D)

C/C=C(\C)C1C(C)=CC2CCC(OS(=O)(=O)O)C(C)C2C1/C=C/C=C/C(=O)O (stereo not given)
inactive: Potency (C33A) | Potency (CAOV3) | outcome (CASKI) | Potency (Es-2) | Potency (HeLa) | Potency (Hek293T) | Potency (JEG-3) | Potency (OV90) | Potency (PA-1) | Potency (Tov-21-G) | Potency (Tov112D)

CC(=O)NC(Cc1c[nH]c2ccccc(=O)c12)C(=O)O (stereo not given)
inactive: Potency (C33A) | Potency (CAOV3) | outcome (CASKI) | Potency (Es-2) | Potency (HeLa) | Potency (Hek293T) | Potency (JEG-3) | Potency (OV90) | Potency (PA-1) | Potency (Tov-21-G) | Potency (Tov112D)

O=C(O)c1ccncc1Nc1nn(CCN2CCC(F)(F)CC2)c2ccc(F)cc12
inactive: Potency (C33A) | Potency (CAOV3) | outcome (CASKI) | Potency (Es-2) | Potency (HeLa) | Potency (Hek293T) | Potency (JEG-3) | Potency (OV90) | Potency (PA-1) | Potency (Tov-21-G) | Potency (Tov112D)

C[C@@H]1C(=O)O[C@H](C)[C@H]1C[C@@H](O)[C@](C)(O)[C@H]1CC[C@@]2(O)C3=CC(=O)[C@@H]4C[C@@H](O)[C@@H](O)C[C@]4(C)C3CC[C@]12C (stereo not given in full)
inactive: Potency (C33A) | Potency (CAOV3) | outcome (CASKI) | Potency (Es-2) | Potency (HeLa) | Potency (Hek293T) | Potency (JEG-3) | Potency (OV90) | Potency (SKOV3) | Potency (Tov-21-G) | Potency (Tov112D)

COc1ccc(C2COc3cc(O)ccc3C2)c(O)c1OC (stereo not given)
inactive: Potency (C33A) | Potency (CAOV3) | outcome (CASKI) | Potency (Es-2) | Potency (HeLa) | Potency (Hek293T) | Potency (JEG-3) | Potency (OV90) | Potency (PA-1) | Potency (Tov-21-G) | Potency (Tov112D)

CC(C)C1(O)NC(=O)C(CC2(O)c3ccccc3N3C(=O)C(C)(C)NC32)n2c1nc1ccccc1c2=O (stereo not given)
inactive: Potency (C33A) | Potency (CAOV3) | outcome (CASKI) | Potency (Es-2) | Potency (HeLa) | Potency (Hek293T) | Potency (JEG-3) | Potency (OV90) | Potency (SKOV3) | Potency (Tov-21-G) | Potency (Tov112D)

CC1CCC2C(C(=O)O)=CC3(O)CC(C)(C)CC123 (stereo not given)
inactive: Potency (C33A) | Potency (CAOV3) | outcome (CASKI) | Potency (Es-2) | Potency (HeLa) | Potency (Hek293T) | Potency (JEG-3) | Potency (OV90) | Potency (SKOV3) | Potency (Tov-21-G) | Potency (Tov112D)

C=C(C)[C@H]1CC[C@]2(C(=O)O)CC[C@]3(C)C(CCC4[C@@]5(C)CCC(=O)C(C)(C)C5CC[C@]43C)C12 (stereo not given in full)
inactive: Potency (C33A) | Potency (CAOV3) | outcome (CASKI) | Potency (Es-2) | Potency (HeLa) | Potency (Hek293T) | Potency (JEG-3) | Potency (OV90) | Potency (PA-1) | Potency (Tov-21-G) | Potency (Tov112D)
